Data reported in PubChem BioAssay AID1778 (Sanford-Burnham Center for Chemical Genomics, 2009).
Among all 290,000 compounds or so, about 260 (0.09%) were called active. No stated cut-off is given here; in the data, active means inhibition above about 50%; inactive means the rest. The full list was thinned out, with actives kept by preference. Entries with a potency or affinity are not part of this list.

Target: Kappa-type opioid receptor (Homo sapiens) (UniProt P41145)
Test: kappa opioid receptor blockers – cell-based, luminescence, uHTS (AID 1778)
Conditions: KOR beta-arrestin recruitment, antagonist mode, active compounds read high; at 10 µM unless noted

Chain of Kappa-type opioid receptor (Homo sapiens) (P41145 whole entry, looked up): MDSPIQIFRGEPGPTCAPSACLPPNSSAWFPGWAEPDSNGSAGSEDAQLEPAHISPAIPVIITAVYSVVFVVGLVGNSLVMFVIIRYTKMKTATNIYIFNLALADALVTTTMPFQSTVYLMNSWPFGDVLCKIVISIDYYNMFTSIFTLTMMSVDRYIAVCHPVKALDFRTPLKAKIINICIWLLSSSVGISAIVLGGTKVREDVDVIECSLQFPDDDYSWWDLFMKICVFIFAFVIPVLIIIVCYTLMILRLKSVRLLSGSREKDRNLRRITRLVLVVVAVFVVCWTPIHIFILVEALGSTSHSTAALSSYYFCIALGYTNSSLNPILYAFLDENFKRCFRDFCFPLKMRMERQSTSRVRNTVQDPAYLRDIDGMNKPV

Row | Compound | inhibition
1 | CC(=O)OCCNc1cc(SC(C)C)c2nonc2c1[N+](=O)[O-] | -32.5% (inactive)
2 | COc1ccccc1-c1ccc(Nc2cccc(C(F)(F)F)c2)nn1 | -2.2% (inactive)
3 | CCCc1nc2sc3c(=O)n(N)cnc3c2c2c1CCCC2 | -14.5% (inactive)
4 | Cc1ccc(CN(C(=O)Cn2nnc3ccccc32)C(C(=O)NCc2ccco2)c2cccs2)cc1 (stereo not drawn) | 17.9% (inactive)
5 | COc1ccc(CN(C(=O)/C=C/C(=O)c2ccc(OC)cc2O)C(C(=O)NC2CCCCC2)c2ccncc2)cc1 (stereo not drawn) | 8.2% (inactive)
6 | COc1cccc(N2C(=O)C3C(C2=O)C3(c2ccccc2)c2ccccc2)c1 (stereo not drawn) | -3.2% (inactive)
7 | CC(C)NC(=S)n1cc(C(=O)c2cc(Cl)cc(Cl)c2O)cn1 | -10% (inactive)
8 | CC1(C)Cc2c(c(-c3ccco3)nc3sc4c(NCC5CCCO5)ncnc4c23)CO1 (stereo not drawn) | -42.4% (inactive)
9 | COc1ccc(N2CCN(CCCNC(=O)C(=O)c3c(C)[nH]c4ccccc34)CC2)cc1 | 15.4% (inactive)
10 | O=C(Nc1cccc([N+](=O)[O-])c1)c1ccccc1 | 2.6% (inactive)
11 | COC(=O)C1c2ccccc2-c2ccccc21 | -7.3% (inactive)
12 | O=[N+]([O-])c1ccc(Nc2ccccc2O)c2nonc12 | 10.2% [at 20 µM] (inactive)
13 | CCc1nnc(NC(=O)c2ccc3ccccc3n2)s1 | 0.1% (inactive)
14 | CCOc1ccc2noc3c2c1C(=O)c1ccccc1-3 | 7.4% (inactive)
15 | Cc1ccc(OCc2cccc(S(=O)(=O)N(C)C)c2)c([N+](=O)[O-])n1 | -0.3% (inactive)
16 | Cc1sc2c(c1C)C(=O)NC(c1cccc(O)c1)N2 (stereo not drawn) | 9.3% (inactive)
17 | Clc1ccc(SCc2cc(N3CCOCC3)nc(-c3ccccn3)n2)cc1 | 10.2% (inactive)
18 | O=C1/C(=C/c2ccc(O)c(O)c2)SC(=S)N1Nc1ccccc1 | 35.5% (inactive)
19 | CC(=O)OC[C@H]1O[C@@H](O/N=C/[C@@H](C)[C@H](OCc2ccccc2)C(C)C)[C@H](OC(C)=O)[C@@H](OC(C)=O)[C@@H]1OC(C)=O | -20.6% (inactive)
20 | COc1ccc(N(CC(=O)Nc2ccc(S(=O)(=O)N3CCOCC3)cc2)S(=O)(=O)c2ccc(F)cc2)cc1 | 28.3% (inactive)
21 | Clc1cc2cccnc2c2ccccc12 | 1.4% (inactive)
22 | CCOC(=O)c1c(N)sc(C(O)(C(F)(F)F)C(F)(F)F)c1-c1ccc(F)cc1 | -27.6% (inactive)
23 | COc1cc(NS(=O)(=O)c2ccc(C)cc2)c2ncccc2c1 | 7.9% (inactive)
24 | CCn1c(O)c(N=NC(=S)NCC2CCCO2)c2ccccc21 (stereo not drawn) | 60.6% (active)

Row | Compound | inhibition
25 | CCN(CCCNC(=O)C1CCN(S(=O)(=O)CC)CC1)c1ccccc1 | 17.3% (inactive)
26 | Cc1cc(C)cc(NC(=O)c2ccc3c(c2)CCN3S(C)(=O)=O)c1 | -4.2% (inactive)
27 | O=C(O)/C=C/c1cccnc1 | 17.9% (inactive)
28 | CC1=CC(=Nc2c(C)n(C)n(-c3ccccc3)c2=O)C=CC1=O | 35.7% (inactive)
29 | Cc1cc(C)nc(Nc2nc3ccccc3o2)n1 | 17.6% (inactive)
30 | O=C(Nc1nc(-c2ccccn2)cs1)c1cc(Cl)ccc1[N+](=O)[O-] | 86.8% (active)
31 | O=C(NCc1ccc(Cl)cc1)c1cc(=O)[nH]c2ccccc12 | -54.2% (inactive)
32 | Cc1ccc2oc(Nc3nc(C)cc(C)n3)nc2c1 | 12.4% (inactive)
33 | Oc1ccc(N=Nc2nc(-c3ccccc3)c(-c3ccccc3)[nH]2)cc1 | 32.4% (inactive)
34 | COc1ccc(CNC(=O)C2CCN(S(=O)(=O)c3cccc4nonc34)CC2)cc1 | -3.2% (inactive)
35 | COc1ccc(CCC(N)=O)cc1OC | -31.9% (inactive)
36 | C/C(=N\NC(=O)c1nnn(-c2nonc2N)c1-c1ccc2c(c1)OCO2)c1cccs1 | -7.9% (inactive)
37 | COc1cccc(-n2nc(C#N)c(Cl)cc2=O)c1 | 32.8% (inactive)
38 | CN(C)S(=O)(=O)c1ccc(C(=O)Nc2nnc(-c3cccs3)o2)cc1 | -13% (inactive)
39 | S=C(NCCCc1ccccc1)NCc1ccccc1 | 7.2% (inactive)
40 | COc1ccc(NC(=S)NC(NC(=O)c2ccc(Cl)cc2Cl)C(Cl)(Cl)Cl)c([N+](=O)[O-])c1 (stereo not drawn) | 36.4% (inactive)
41 | CCN(CC)CCn1c2ccccc2c2cnc(N=CN(C)C)c(C#N)c21 | -24.3% (inactive)
42 | CCc1ccc(-n2c(=O)c3c(C)c(C(=O)N(C)C)sc3n(CC(=O)NCc3ccco3)c2=O)cc1 | -11.4% (inactive)
43 | COc1cccc(N=Nc2ccc(O)c3ncccc23)c1 | 62.9% (active)
44 | N#Cc1ccc(NC(=O)CSc2cn[nH]n2)cc1 | -56.1% (inactive)
45 | CN(c1ccccc1)S(=O)(=O)c1ccc(NC(=O)c2nc(S(C)(=O)=O)ncc2Cl)cc1 | 35.2% (inactive)
46 | O=C(Nc1ccc(NC(=O)c2ccccc2Cl)nc1)c1ccco1 | -2% (inactive)
47 | Cc1ccc(Sc2cc(NCCCO)c([N+](=O)[O-])c3nonc23)cc1 | 5.8% (inactive)
48 | C#CCOCCOCCOCCNc1nc(N2CCN(C(=O)[C@H](Cc3cc4ccccc4[nH]3)n3cc([C@@H](N)Cc4ccc(O)cc4)nn3)CC2)nc(N2CCN(C(=O)[C@H](Cc3cc4ccccc4[nH]3)n3cc([C@@H](N)CC(C)C)nn3)CC2)n1 | 51.3% (active)

Row | Compound | inhibition
49 | COC(=O)c1[nH]c2ccc(C)cc2c1NC(=O)CN1CCN(c2ccc(F)cc2)CC1 | -0.7% (inactive)
50 | C=CCn1c(O)c(N=NC(=S)Nc2cccc(OC)c2)c2ccccc21 | 52.2% (active)
51 | Oc1c(C=Nc2cccnc2)sc2ccccc12 | -24.2% (inactive)
52 | Oc1csc(Cc2nc(-c3ccc(Br)cc3)cs2)n1 | 8.7% (inactive)
53 | S=C(Nc1ccc(Oc2ccccc2)cc1)Nc1cccnc1 | -26.6% [at 20 µM] (inactive)
54 | Cc1ccc(-c2csc(N3C(=N)SCC3=O)n2)cc1 | 26.9% (inactive)
55 | CC(=O)NC1CC2CCCC(C1)N2Cc1ccc(C)cc1 (stereo not drawn) | -10% (inactive)
56 | Oc1c(CN2CCCCC2)cc(Br)c2cccnc12 | -1.9% (inactive)
57 | Cc1nc(Nc2nc3ccccc3o2)nc2c1CCC2 | 21.7% (inactive)
58 | Nc1nc(NC(=O)c2cccs2)nn1-c1ccccc1 | -23% (inactive)
59 | Cc1cccnc1Nc1nc(-c2ccccc2)cs1 | 1.5% (inactive)
60 | O=C(Nc1nc2ccc(S(=O)(=O)N3CCCC3)cc2s1)c1ccccn1 | -85.6% (inactive)
61 | Cc1csc(NC(=O)Nc2cccc(Cl)c2)n1 | -9.6% (inactive)
62 | CN(C)CCCNC(=S)NCCNc1nc2cc3c(cc2cc1C#N)OCO3 | 0.9% (inactive)
63 | COc1ccc(C(=O)/C=C/C(=O)N(Cc2ccccc2OC)C(C(=O)NC2CCCCC2)c2ccncc2)c(O)c1 (stereo not drawn) | 12.2% (inactive)
64 | COc1cc2c(cc1OC)CN(C(=O)CCNS(=O)(=O)c1ccccc1F)CC2 | 5.3% (inactive)
65 | COc1cc(NS(=O)(=O)c2cn(C)cn2)cc(OC)c1 | -11.4% (inactive)
66 | COc1ccc(CNC(=O)Nc2cccc3ccccc23)cc1 | 7.6% (inactive)
67 | Cc1ccc(OCc2ccccc2C)c([N+](=O)[O-])n1 | -33% (inactive)
68 | Cc1nn(C)cc1CNC(=O)C1(C)CC1(Cl)Cl (stereo not drawn) | 11.1% (inactive)
69 | Fc1ccc2[nH]c3c(c2c1)CN(C(=S)NCc1ccccc1)CC3 | -9.6% (inactive)
70 | C/C(=N\Nc1nc(Cl)c(Cl)cc1Cl)c1ccc(S(=O)(=O)NCc2ccco2)cc1 | -56.4% (inactive)
71 | CCOc1ncccc1C(=O)NCCc1ccc(S(N)(=O)=O)cc1 | -2.5% (inactive)
72 | C/C(=N\Nc1nc2ccccc2[nH]1)c1ccc(C)o1 | 33.8% (inactive)

Row | Compound | inhibition
73 | COc1cc(-c2nc3ccccn3c2/N=C/c2cccc(F)c2)ccc1O | -3.3% (inactive)
74 | CC1SCC(NC(=O)c2cccc(Cl)c2)CS1 (stereo not drawn) | -29.1% (inactive)
75 | COc1ccc(/C=C/c2ccc3c(Br)ccc(O)c3n2)cc1 | 0.3% (inactive)
76 | CC(=O)c1c(C)nn(CCC(=O)O)c1C | 18.3% (inactive)
77 | O=C(Nc1nccs1)c1sc2ccccc2c1Cl | -49.2% (inactive)
78 | C/C(=N\NC(=O)C(c1ccccc1)c1ccccc1)c1ccc(O)cc1 | -26.8% [at 20 µM] (inactive)
79 | O=C(CN1C(=O)S/C(=C\c2ccc(F)cc2)C1=O)NCCCn1ccnc1 | 1.3% (inactive)
80 | CCSc1nc2c(cnn2-c2ccc(C)cc2)c(=O)[nH]1 | -21.4% (inactive)
81 | NNC(=S)Nc1cccc(Cl)c1 | 18.7% (inactive)
82 | COc1ccc(OC)c(N2C(N)=C(C#N)C(c3ccc(OC)c(O)c3)C3=C2CC(C)(C)CC3=O)c1 (stereo not drawn) | 16.3% (inactive)
83 | O=C(Oc1ccc(Cl)c2cccnc12)c1cccc([N+](=O)[O-])c1 | -2.7% (inactive)
84 | CCOC(=O)c1c(C)[nH]c(C)c1C(=O)CSc1nc2ccccc2c(=O)n1-c1ccc(Cl)cc1 | -15.4% (inactive)
85 | COc1ccc(CCN2C(=O)C(Oc3ccccc3C)C2c2ccc3c(c2)OCO3)cc1 (stereo not drawn) | -11% (inactive)
86 | N#CC(C#N)=C1C=CC=CN1/C(=C\c1ccccc1Cl)C(=O)c1ccccc1 | 26.8% (inactive)
87 | N=C1C(c2nc3ccccc3s2)=C(O)CN1CCCO | 5.8% (inactive)
88 | O=S(=O)(Nc1ccc(N=Nc2ccc(O)c3ccccc23)cc1)c1ccccc1 | -3.4% (inactive)
89 | O=C(CO/N=C1\CCCc2nonc21)Nc1ccc(Br)cc1 | 24.7% (inactive)
90 | CCCC(=O)OCCNc1cc(SCc2ccco2)c2nonc2c1[N+](=O)[O-] | 9.3% (inactive)
91 | CC(=O)c1cccc(NC(=O)COC(=O)c2ccc(S(C)(=O)=O)c([N+](=O)[O-])c2)c1 | 18.1% (inactive)
92 | O=C1CNC(=S)N1c1nc2ccccc2s1 | 18.9% (inactive)
93 | O=C(c1ccc(CS(=O)(=O)c2ccc(Br)cc2)o1)N1CCN(c2ccc(F)cc2)CC1 | 3.6% (inactive)
